# The full data set covers some 7,900 targets. This sample favours those with a hit. About 0.6% of all pairs of compound and target were hits. Values without a mark were called inactive.
# Columns and labels:
# Assay in all cases: log2 fold change, soluble protein after heating vs DMSO (PISA); higher = thermal stabilisation; K562 cells, 10 uM, 30 min; active = over 0.2 and 3.5 SD of the protein, either way, in both replicates (recomputed)
# [1] = compound: COC1=CC=C(C=C1)CN2C=CC3=C2C=C(C=C3)C(=O)NO
# Summary of the method: (§1)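 K562 cells at 2×10^6 cells/mL were treated for 30 min with 10 μM compound, and aliquots were heated for 3 min over 48°C-58°C before pooling. Extraction used PBS with 0.5% NP-40 at 4°C, and soluble protein was the supernatant after 21,000xg for 90 min, measured by TMTpro 16plex LC-MS/MS with channel sums equalised. Thermal stability values, relative to control samples and from duplicates, are log2 fold changes.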
# filanesib = compound: CON(C)C(=O)N1N=C(c2cc(F)ccc2F)S[C@@]1(CCCN)c1ccccc1 [filanesib]
# Summary of the method: as §1
# zotarolimus = compound: CO[C@H]1C[C@@H]2CC[C@@H](C)[C@@](O)(O2)C(=O)C(=O)N2CCCC[C@H]2C(=O)O[C@H]([C@H](C)C[C@@H]2CC[C@H](n3cnnn3)[C@H](OC)C2)CC(=O)[C@H](C)/C=C(\C)[C@@H](O)[C@@H](OC)C(=O)[C@H](C)C[C@H](C)/C=C/C=C/C=C/1C [zotarolimus]
# Summary of the method: as §1
# idasanutlin = compound: COc1cc(C(=O)O)ccc1NC(=O)[C@@H]1N[C@@H](CC(C)(C)C)[C@](C#N)(c2ccc(Cl)cc2F)[C@H]1c1cccc(Cl)c1F [idasanutlin]
# Summary of the method: as §1
# alisertib = compound: COc1cc(Nc2ncc3c(n2)-c2ccc(Cl)cc2C(c2c(F)cccc2OC)=NC3)ccc1C(=O)O [alisertib]
# Summary of the method: as §1
# [2] = compound: COc1cc2nc(-c3cc(F)ccc3O)nc(N[C@@H]3CNC[C@H]3C(C)(C)O)c2cc1OC
# Summary of the method: as §1
# gefitinib = compound: COc1cc2ncnc(Nc3ccc(F)c(Cl)c3)c2cc1OCCCN1CCOCC1 [gefitinib]
# Summary of the method: as §1
# [3] = compound: COc1cccc2cc(-c3nc([C@H]4CC[C@H](C(=O)O)CC4)n4ncnc(N)c34)[nH]c12
# Summary of the method: as §1
# lapatinib = compound: CS(=O)(=O)CCNCc1ccc(-c2ccc3ncnc(Nc4ccc(OCc5cccc(F)c5)c(Cl)c4)c3c2)o1 [lapatinib]
# Summary of the method: as §1
# pictilisib = compound: CS(=O)(=O)N1CCN(Cc2cc3nc(-c4cccc5[nH]ncc45)nc(N4CCOCC4)c3s2)CC1 [pictilisib]
# Summary of the method: as §1
# [4] = compound: CS(=O)(=O)c1ccc(-c2cnc(N)c(C(=O)Nc3ccccc3)n2)cc1
# Summary of the method: as §1
# crizotinib = compound: C[C@@H](Oc1cc(-c2cnn(C3CCNCC3)c2)cnc1N)c1c(Cl)ccc(F)c1Cl [crizotinib]
# Summary of the method: as §1
# [5] = compound: C[C@@H]1COCCN1C2=NC(=NC(=C2)C3(CC3)S(=O)(=O)C)C4=C5C=CNC5=CC=C4
# Summary of the method: as §1
# [6] = compound: C[C@H](C1=CC=C(C=C1)C(=O)NC2=C3C=CNC3=NC=C2)N
# Summary of the method: as §1
# duvelisib = compound: C[C@H](Nc1ncnc2nc[nH]c12)c1cc2cccc(Cl)c2c(=O)n1-c1ccccc1 [duvelisib]
# Summary of the method: as §1
# gandotinib = compound: Cc1cc(Nc2cc(CN3CCOCC3)c3nc(C)c(Cc4ccc(Cl)cc4F)n3n2)n[nH]1 [gandotinib]
# Summary of the method: as §1
# tozasertib = compound: Cc1cc(Nc2cc(N3CCN(C)CC3)nc(Sc3ccc(NC(=O)C4CC4)cc3)n2)n[nH]1 [tozasertib]
# Summary of the method: as §1
# [7] = compound: Cc1cc(SCc2sc(-c3ccc(C(F)(F)F)cc3)nc2C)ccc1OCC(=O)O
# Summary of the method: as §1
# doramapimod = compound: Cc1ccc(-n2nc(C(C)(C)C)cc2NC(=O)Nc2ccc(OCCN3CCOCC3)c3ccccc23)cc1 [doramapimod]
# Summary of the method: as §1
# ispinesib = compound: Cc1ccc(C(=O)N(CCCN)[C@@H](c2nc3cc(Cl)ccc3c(=O)n2Cc2ccccc2)C(C)C)cc1 [ispinesib]
# Summary of the method: as §1
# Chain of UniProt Q9Y5Q0 (Q9Y5Q0 whole entry, looked up): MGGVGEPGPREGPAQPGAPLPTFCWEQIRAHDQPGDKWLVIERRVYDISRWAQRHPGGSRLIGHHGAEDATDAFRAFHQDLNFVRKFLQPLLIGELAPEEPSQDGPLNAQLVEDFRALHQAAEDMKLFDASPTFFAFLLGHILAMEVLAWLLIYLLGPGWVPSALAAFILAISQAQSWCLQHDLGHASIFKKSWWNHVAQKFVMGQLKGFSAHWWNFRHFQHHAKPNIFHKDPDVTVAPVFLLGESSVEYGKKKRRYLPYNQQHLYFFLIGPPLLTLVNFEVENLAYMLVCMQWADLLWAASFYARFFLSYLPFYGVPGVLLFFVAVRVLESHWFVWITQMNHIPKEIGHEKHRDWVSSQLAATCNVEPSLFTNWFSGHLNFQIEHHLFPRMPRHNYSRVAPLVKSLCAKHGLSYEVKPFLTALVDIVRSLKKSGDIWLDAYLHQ
# Chain of UniProt Q5W0V3 (Q5W0V3 whole entry, looked up): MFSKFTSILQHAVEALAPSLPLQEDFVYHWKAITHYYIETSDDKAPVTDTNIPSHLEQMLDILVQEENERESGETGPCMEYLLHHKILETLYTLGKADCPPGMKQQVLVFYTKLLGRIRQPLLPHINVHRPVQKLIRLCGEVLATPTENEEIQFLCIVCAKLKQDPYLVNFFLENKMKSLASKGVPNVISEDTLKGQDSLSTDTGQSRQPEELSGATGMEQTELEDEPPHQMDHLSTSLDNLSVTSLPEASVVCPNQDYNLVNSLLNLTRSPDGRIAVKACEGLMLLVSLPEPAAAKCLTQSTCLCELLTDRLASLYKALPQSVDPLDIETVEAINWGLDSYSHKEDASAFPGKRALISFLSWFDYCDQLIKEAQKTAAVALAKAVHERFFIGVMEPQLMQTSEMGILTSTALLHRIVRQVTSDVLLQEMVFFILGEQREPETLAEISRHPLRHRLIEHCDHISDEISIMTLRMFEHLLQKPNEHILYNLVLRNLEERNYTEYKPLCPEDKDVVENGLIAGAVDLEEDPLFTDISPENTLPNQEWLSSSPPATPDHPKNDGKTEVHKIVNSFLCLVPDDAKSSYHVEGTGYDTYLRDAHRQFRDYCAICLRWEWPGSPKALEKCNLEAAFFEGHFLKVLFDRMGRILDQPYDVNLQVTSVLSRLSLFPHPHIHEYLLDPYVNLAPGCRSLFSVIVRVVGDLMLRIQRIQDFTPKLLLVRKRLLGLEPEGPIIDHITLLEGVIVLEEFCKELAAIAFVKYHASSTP
# Chain of UniProt P10619 (P10619 whole entry, looked up): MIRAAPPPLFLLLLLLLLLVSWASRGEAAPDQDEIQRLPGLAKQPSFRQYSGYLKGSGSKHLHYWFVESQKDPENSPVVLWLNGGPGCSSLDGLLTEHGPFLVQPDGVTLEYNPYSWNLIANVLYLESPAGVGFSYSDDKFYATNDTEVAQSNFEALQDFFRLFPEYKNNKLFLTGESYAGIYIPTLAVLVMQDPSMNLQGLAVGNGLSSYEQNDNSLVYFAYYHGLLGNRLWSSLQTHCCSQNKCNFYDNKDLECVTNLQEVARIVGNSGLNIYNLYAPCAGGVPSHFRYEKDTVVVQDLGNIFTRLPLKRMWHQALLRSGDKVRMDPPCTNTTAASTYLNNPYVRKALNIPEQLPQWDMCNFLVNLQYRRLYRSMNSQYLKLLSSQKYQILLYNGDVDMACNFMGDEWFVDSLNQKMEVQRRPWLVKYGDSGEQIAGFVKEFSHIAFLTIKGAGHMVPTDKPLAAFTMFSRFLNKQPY
# Chain of UniProt Q16850 (Q16850 whole entry, looked up): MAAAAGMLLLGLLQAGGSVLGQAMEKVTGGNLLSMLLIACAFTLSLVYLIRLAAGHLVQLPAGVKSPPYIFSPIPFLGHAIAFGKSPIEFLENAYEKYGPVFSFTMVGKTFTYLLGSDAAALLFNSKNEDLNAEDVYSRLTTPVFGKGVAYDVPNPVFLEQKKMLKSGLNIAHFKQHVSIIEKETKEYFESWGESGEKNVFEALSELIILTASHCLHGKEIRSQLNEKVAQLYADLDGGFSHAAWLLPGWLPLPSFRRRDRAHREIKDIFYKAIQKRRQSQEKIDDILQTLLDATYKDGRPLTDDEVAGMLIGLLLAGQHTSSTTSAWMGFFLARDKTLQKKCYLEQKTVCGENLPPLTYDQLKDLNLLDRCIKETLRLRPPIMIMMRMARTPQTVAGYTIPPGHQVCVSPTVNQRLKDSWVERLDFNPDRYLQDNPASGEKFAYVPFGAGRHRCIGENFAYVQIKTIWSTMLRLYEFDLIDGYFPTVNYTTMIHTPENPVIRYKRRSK
# Chain of UniProt Q7Z2Z2 (Q7Z2Z2 whole entry, looked up): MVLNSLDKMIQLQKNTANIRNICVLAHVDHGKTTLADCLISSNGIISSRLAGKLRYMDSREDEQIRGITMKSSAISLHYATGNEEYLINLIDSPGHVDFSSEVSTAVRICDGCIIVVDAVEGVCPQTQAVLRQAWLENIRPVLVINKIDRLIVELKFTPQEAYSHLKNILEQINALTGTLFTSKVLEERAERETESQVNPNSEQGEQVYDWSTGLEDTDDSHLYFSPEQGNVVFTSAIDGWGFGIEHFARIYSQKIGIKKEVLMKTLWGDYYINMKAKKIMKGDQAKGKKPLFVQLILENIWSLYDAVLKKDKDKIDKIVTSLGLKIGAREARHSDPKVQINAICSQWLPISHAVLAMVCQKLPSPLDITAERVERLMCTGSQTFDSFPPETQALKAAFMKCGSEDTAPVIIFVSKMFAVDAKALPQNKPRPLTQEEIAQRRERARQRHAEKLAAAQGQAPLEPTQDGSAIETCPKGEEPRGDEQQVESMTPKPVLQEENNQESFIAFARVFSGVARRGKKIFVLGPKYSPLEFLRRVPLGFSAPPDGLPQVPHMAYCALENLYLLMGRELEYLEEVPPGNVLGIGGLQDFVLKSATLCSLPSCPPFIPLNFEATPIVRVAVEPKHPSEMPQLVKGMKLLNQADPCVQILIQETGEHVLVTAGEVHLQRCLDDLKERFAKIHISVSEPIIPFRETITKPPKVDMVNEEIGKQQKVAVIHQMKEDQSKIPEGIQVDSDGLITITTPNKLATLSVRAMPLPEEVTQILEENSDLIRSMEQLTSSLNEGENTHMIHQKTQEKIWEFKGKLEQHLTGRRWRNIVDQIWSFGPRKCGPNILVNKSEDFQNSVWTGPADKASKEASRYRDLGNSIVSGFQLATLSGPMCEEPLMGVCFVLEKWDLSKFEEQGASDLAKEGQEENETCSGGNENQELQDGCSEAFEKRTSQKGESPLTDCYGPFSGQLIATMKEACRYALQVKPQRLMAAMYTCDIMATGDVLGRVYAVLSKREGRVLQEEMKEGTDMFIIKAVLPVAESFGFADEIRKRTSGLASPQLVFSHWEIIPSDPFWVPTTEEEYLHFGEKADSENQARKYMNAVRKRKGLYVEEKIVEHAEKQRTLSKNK
# Chain of UniProt Q8N128 (Q8N128 whole entry, looked up): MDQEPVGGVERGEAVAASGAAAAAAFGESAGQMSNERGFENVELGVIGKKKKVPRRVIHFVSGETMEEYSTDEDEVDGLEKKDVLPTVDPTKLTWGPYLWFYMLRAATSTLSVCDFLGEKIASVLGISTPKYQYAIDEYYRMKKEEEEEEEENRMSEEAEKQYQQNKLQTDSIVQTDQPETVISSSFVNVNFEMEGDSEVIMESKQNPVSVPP
# Chain of UniProt Q9UBQ6 (Q9UBQ6 whole entry, looked up): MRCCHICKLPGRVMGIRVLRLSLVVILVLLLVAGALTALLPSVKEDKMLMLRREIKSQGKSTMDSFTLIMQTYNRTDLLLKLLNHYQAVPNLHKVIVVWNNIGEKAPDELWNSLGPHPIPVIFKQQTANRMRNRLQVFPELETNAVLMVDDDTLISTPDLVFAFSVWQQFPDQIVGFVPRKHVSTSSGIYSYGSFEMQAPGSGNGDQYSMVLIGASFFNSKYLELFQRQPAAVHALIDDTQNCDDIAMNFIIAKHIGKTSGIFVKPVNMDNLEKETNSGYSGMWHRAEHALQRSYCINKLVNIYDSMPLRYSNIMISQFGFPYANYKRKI
# Chain of UniProt P29692 (P29692 whole entry, looked up): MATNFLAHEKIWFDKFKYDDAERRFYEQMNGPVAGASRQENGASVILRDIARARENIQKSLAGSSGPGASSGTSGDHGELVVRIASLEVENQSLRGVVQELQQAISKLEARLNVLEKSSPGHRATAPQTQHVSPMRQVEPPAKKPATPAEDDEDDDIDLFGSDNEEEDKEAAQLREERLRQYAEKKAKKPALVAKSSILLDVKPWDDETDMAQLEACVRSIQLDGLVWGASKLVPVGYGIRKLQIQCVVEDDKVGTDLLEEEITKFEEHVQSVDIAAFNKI
# Chain of UniProt Q9NWS6 (Q9NWS6 whole entry, looked up): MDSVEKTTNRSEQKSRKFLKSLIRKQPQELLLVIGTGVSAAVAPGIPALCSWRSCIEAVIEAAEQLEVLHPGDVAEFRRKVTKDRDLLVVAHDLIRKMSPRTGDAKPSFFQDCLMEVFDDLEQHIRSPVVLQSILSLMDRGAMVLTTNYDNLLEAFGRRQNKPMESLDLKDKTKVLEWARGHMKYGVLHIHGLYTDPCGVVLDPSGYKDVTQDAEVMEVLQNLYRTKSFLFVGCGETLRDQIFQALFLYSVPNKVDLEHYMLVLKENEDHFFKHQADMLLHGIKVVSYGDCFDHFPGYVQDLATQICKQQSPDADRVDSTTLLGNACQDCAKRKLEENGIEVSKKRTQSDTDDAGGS
# Chain of UniProt O00148 (O00148 whole entry, looked up): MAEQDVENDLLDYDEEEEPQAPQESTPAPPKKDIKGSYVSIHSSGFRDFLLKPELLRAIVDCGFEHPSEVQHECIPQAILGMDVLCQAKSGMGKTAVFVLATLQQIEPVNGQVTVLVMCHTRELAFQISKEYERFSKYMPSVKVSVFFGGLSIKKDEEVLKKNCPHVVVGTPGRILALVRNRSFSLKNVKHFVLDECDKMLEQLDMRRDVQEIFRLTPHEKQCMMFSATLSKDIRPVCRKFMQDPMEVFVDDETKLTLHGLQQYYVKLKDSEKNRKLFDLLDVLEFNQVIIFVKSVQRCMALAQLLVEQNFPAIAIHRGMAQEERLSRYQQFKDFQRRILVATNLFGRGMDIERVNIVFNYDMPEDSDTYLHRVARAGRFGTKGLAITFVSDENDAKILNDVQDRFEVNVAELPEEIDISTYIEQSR
Target,log2 fold change [1],log2 fold change (filanesib),log2 fold change (zotarolimus),log2 fold change (idasanutlin),log2 fold change (alisertib),log2 fold change [2],log2 fold change (gefitinib),log2 fold change [3],log2 fold change (lapatinib),log2 fold change (pictilisib),log2 fold change [4],log2 fold change (crizotinib),log2 fold change [5],log2 fold change [6],log2 fold change (duvelisib),log2 fold change (gandotinib),log2 fold change (tozasertib),log2 fold change [7],log2 fold change (doramapimod),log2 fold change (ispinesib)
EXTL2 (UniProt Q9UBQ6),0.051,-0.023,-0.147,-0.121,-0.144,-0.094,0.075,0.123,0.05,-0.111,0.132,0.111,0.014,-0.227,-0.015,0.068,0.141,-0.046,-0.01,0.108
FAM177A1 isoform 2 (UniProt Q8N128),-0.072,-0.145,-0.041,-0.02,0.013,-0.291 (active),0.031,-0.029,-0.018,0,0.018,-0.109,0.059,-0.063,0.012,-0.102,-0.072,-0.027,-0.012,-0.082
FAM160B1 (UniProt Q5W0V3),0.026,-0.145,0.004,-0.053,-0.096,-0.092,0.047,-0.027,0.009,-0.009,0.015,-0.119,0.06,-0.003,0.117,-0.217,0.003,0.049,-0.018,-0.125
EHBP1L1 (UniProt Q8N3D4),0.054,0.147,0.065,-0.021,-0.098,0.119,-0.009,-0.026,0.03,0.217,0.034,-0.01,-0.005,0.012,0.139,-0.206,0.067,0.115,-0.018,-0.047
FADS3 (UniProt Q9Y5Q0),-0.067,-0.151,-0.062,0.007,0.005,-0.036,0.04,0.168,0.097,0.168,0.042,-0.237,0.198,0.055,0.079,-0.058,-0.042,0.073,-0.013,-0.311 (active)
EDC4 (UniProt Q6P2E9),0.018,0.106,0.001,0.044,-0.028,0.062,-0.004,0,0.007,0.006,-0.064,0.179,0.003,-0.092,0.003,-0.18,0.061,0.033,0.005,-0.031
EIF3J (UniProt O75822),-0.067,-0.086,0.007,-0.042,-0.018,0.079,-0.004,-0.057,-0.057,-0.04,-0.024,-0.012,0.009,-0.035,0.048,-0.157,0.038,0.005,-0.022,0.099
FAM118A (UniProt Q9NWS6),0.213,-0.15,0.032,-0.323,0.383,0.023,0.022,-0.044,0,0.207,-0.028,-0.112,0.044,0.036,-0.006,-0.44,-0.088,0.097,-0.02,0.034
EXOC2 (UniProt Q96KP1),0.015,-0.009,0.021,-0.02,-0.011,0.096,0.107,-0.106,-0.037,0.059,0.006,-0.308,-0.112,0.101,-0.081,0.009,0.017,0.119,0.06,-0.394 (active)
EEF1D isoform 2 (UniProt P29692),-0.038,0.034,0.036,-0.042,-0.016,0.028,0.028,-0.011,0.022,-0.01,0.043,0.004,-0.028,0.066,-0.011,-0.057,0.038,0.04,0.026,-0.055
CTSA (UniProt P10619),0.01,-0.111,-0.024,0.015,0.029,0.023,0.1,0.065,0.045,0.038,0.032,-0.563 (active),0.002,-0.036,-0.039,0.043,0.011,0.003,0.009,-0.237 (active)
CYP51A1 (UniProt Q16850),-0.035,0.217,-0.11,0.099,-0.025,-0.005,0.009,-0.105,0.401 (active),-0.216,0.028,0.12,-0.162,0.147,-0.075,-0.111,-0.031,0,0.156,0.117
DDX39A (UniProt O00148),0.135,-0.021,-0.017,-0.093,0.066,-0.16,-0.015,-0.028,-0.007,0.012,0.062,-0.082,0.079,0.002,0.051,-0.009,0.043,0.05,-0.069,-0.064
EEA1 (UniProt Q15075),0.041,-0.012,-0.028,0.017,-0.031,0.002,0.007,0.036,0.021,0,-0.007,-0.007,-0.014,-0.046,0.006,0.02,-0.012,-0.04,0.002,-0.22 (active)
EFL1 (UniProt Q7Z2Z2),-0.021,-0.069,0.022,-0.071,-0.013,0.042,0.019,0.033,-0.034,-0.016,0.02,-0.055,0.074,0.016,0.002,-0.056,-0.009,0.029,-0.013,-0.018
DCAF6 isoform 3 (UniProt Q58WW2),-0.007,-0.017,-0.045,-0.026,-0.081,-0.023,-0.01,0.059,0.016,0.001,-0.008,0.132,0.026,-0.054,0.025,-0.024,-0.034,-0.058,0.056,0.027
